Compounds without any hit were thinned out: in the full panel of roughly 83,000, 20% have a hit.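 Testing used 96-well plates and a 48-hour single-concentration exposure. Example: -40 means 40% of the starting cells died.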 Active and inactive are the calls of the source. The calls were made as follows: active = growth percent below 10; inactive = the rest.

The test relates to MDA-MB-468 breast. In words: NCI-60 one-dose screen, 48 h (100 = growth as untreated, 0 = no growth, -100 = all killed). Particulars: 10 µM unless noted.
`COc1ccc(CNC(=O)COc2ccc(/C=N/Nc3nc4ccccc4s3)cc2)cc1`: the growth is 28.3% (inactive). On to `ClC1=C(Cl)C(Cl)=C(Cl)C1=Cc1ccc(Cl)cc1`, for which the growth was 45.3% (inactive).

Take `NNc1nnc2nc(Nc3ccccc3)nc(Nc3ccc(S(N)(=O)=O)cc3)n12`: the growth was 126% (inactive). In the case of `Cc1cc(NCCN(C(C)C)C(C)C)nc(/N=C(\N)Nc2ccc(Cl)c(C(F)(F)F)c2)n1`, the growth is -98.6% (active). The same measure for `Clc1ccc2nc3nc4ccc[nH]c4cc3c2c1`: -31.5% (active); for `COc1ccc2sc(NC(=O)CCCCCCNC(=O)C(O)(O)C(F)(F)F)nc2c1`: -11.7% (active).

On to `O=C(COCc1c(-c2ccccc2)no[n+]1[O-])Nc1ccc(C(=O)/C=C/c2ccc3c(c2)OCO3)cc1`, for which the growth is 98.7% (inactive).

For the molecule `COc1ccc2cc(C(=O)N3CCC([C@@H](C)C(=O)NCc4ccc5c(c4)OCO5)CC3)[nH]c2c1`, the growth is 41.1% [50 µM] (inactive). The same measure for `CNC(=O)c1cc(Oc2ccc3nc(NC(=O)NC(C)C)sc3c2)ccn1`: 34.3% (inactive); for `N=C(N)c1ccc(-c2ccc(-c3ccccc3)s2)s1`: -94.5% (active); for `CCSc1nc(-c2cccs2)n2nc(-c3ccco3)cc2n1`: -37.1% (active). The same measure for `Cc1ccc(NC(=O)c2[nH]c(SCCN(C)C)nc2-c2ccc(F)cc2)cc1C#Cc1cnc2cccnn12`: 83.1% (inactive); for `COc1cc2cc3c(=O)n4c(cc5cc(OC)ncc54)c(=O)n3c2cn1`: 102% (inactive); for `C=CCOc1cccc(/C=C/C(=O)c2sc(Nc3cccnc3)nc2C)c1`: 47.5% (inactive).
